Results: PubChem BioAssay AID488966 (Southern Research Specialized Biocontainment Screening …, 2010)
Several values for one entry are separate records, joined by “and”; a condition that tells them apart may be missing. Equal entries are not always repeated. Out of some 340,000 compounds screened, about 55 (0.02%) were called active.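 How the source made its calls: active means phage lysis inhibition, versus mean bacterial control, above a set limit; inconclusive means no clear call, values can overlap the other calls; inactive means the rest.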 The list is a sample of the results. Measured potencies and affinities stand elsewhere.

test: protection from phage-mediated lysis, alamar blue read-out – E. coli UTI89, K1F phage, bacterial capsule biogenesis inhibitors (AID 488966); settings: 2 h; inhibition: at 100 µM, hits give high values unless noted; series mostly up to 300 µM; inhibition of phage lysis: at the top concentration;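 further: capsule biogenesis inhibitors block K1F phage lysis so surviving cells raise fluorescence; higher fluorescence means more inhibition of phage lysis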

inhibition, inactive:
CC(C)OCCCNC(=O)c1cc(-c2cccs2)nc2ccccc12 0.22%, CC1(C(=O)O)CCC(C(=O)Nc2ccccc2)C1(C)C (stereo unspecified) 0.32%, CC(=O)c1ccccc1OCCCOc1cccc2cccnc12 0.48%, O=C(Nc1ccc(F)cc1)c1ccc2ncsc2c1 0.29%, O=C(O)c1cc(-c2ccccc2)nn1CC1CC(c2cccnc2)=NO1 (stereo unspecified) 1.3%, O=C(NCc1ccccc1)C1CCCN(S(=O)(=O)c2ccc(Br)cc2)C1 (stereo unspecified) 1.64% [at 50 µM, hits give high values], CC(C)(C)c1ccc(OCC(O)CN(CCO)CC(O)Cn2ccc3ccccc32)cc1 (stereo unspecified) 0.2%, CC1(c2ccccc2)NC(=O)N(NC(=O)CSc2n[nH]c(N)n2)C1=O (stereo unspecified) 0.72%, COc1ccc(S(=O)(=O)N2CCN(c3ccccc3OC)CC2)cc1 0.03%, Cc1ccc(C)c(NC(=O)COC(=O)CCc2ccc(S(=O)(=O)N3CCOCC3)cc2)c1 -0.17%, CC(=O)Nc1cccc(-c2nnc(SCC(=O)N3CCCCC3)n2C)c1 0.94%, CC(C)NC(=O)COc1cccc2ccccc12 1.21%, COc1ccccc1OCC(O)CN1CCN(CC(=O)Nc2c(C)cccc2C)CC1 (stereo unspecified) 3.11% and 2.01%, Cc1cc(C)c(NC(=O)COc2nncc3ccccc23)c(C)c1 -1.44%, Cc1ccc(NC(=O)CCC(=O)NNC(=O)COc2cccc3ccccc23)c(C)c1 -0.27%, CC(CCc1ccccc1)NC(=O)CN1CCOc2ccccc21 (stereo unspecified) 0.85%, CSc1ccc(CN(C)CC(=O)Nc2ccc(NC(C)=O)cc2)cc1 -0.1%, CCN(CC)CCCNc1nc(-c2ccccc2)nc2ccccc12 0.145% [at 50 µM, hits give high values], COc1ccc(-c2nc(NCCCN(C)C)c3ccccc3n2)cc1 5.55%, O=C(O)CCCC(=O)Nc1cccc(C(=O)Nc2ccccc2C(=O)O)c1 1.41%, O=C1c2ccccc2C(=O)c2c(Nc3ccc(CCO)cc3)ccc(O)c21 -1.03% [at 50 µM, hits give high values], Cc1cccc(CSC(=N)N)c1 7.29%, N=C(N)SCCc1cnc[nH]1 1.68%, O=C(Oc1coc(CSc2nnc(NC(=O)C3CC3)s2)cc1=O)c1ccccc1 4.85%, Cc1cccc(NC(=O)Nc2ccncc2)c1 3.48%, COc1ccc(CCNC(=O)C23CCC(C)(C(=O)O2)C3(C)C)cc1OC (stereo unspecified) 1.58% [at 50 µM, hits give high values], COc1ccc(NC(=O)CN2C(=O)/C(=C3\SC(=S)N(CCC(=O)O)C3=O)c3ccccc32)cc1 1.3% [at 50 µM, hits give high values], COc1ccc(N2C(=O)C(CC(=O)Nc3ccccc3)N(Cc3cccs3)C2=O)cc1 (stereo unspecified) -4.46%, c1ccc(C(c2nnnn2C2CCCCC2)N2CCc3ccccc3C2)nc1 (stereo unspecified) 6.52%, O=C(NCc1cc([N+](=O)[O-])ccc1O)c1cccnc1Sc1ccc(Cl)cc1 7.97%, Cc1noc(/C=C/c2ccccn2)c1[N+](=O)[O-] 0.12%, COc1ccc(CNC(=O)CN2C(=O)CSc3ccc(S(=O)(=O)N4CCCCC4)cc32)cc1 0.13%, Cc1noc(/C=C/c2ccco2)c1S(=O)(=O)N1CCC(C(=O)NCc2ccco2)CC1 0.57%, Cc1cc(N(C)/N=C/c2ccccc2O)nc(-c2ccccc2O)n1 -1.22%, CC(C)Nc1nc(SCC(=O)Nc2ccccc2)nc(N2CCOCC2)n1 -0.955% [at 50 µM, hits give high values], COc1ccc(NC(=O)Nc2cc(C(C)(C)C)on2)cc1OC 1.47% [at 50 µM, hits give high values], O=C(Cn1cnc(S(=O)(=O)N2CCCC2)c1)Nc1ccccc1 0.25%, COc1ccc(C(CNC(=O)c2cncc(Br)c2)N(C)C)cc1 (stereo unspecified) -0.11%, CCN(CC)c1ccc(NC(=O)c2ccc3c(c2)OCO3)cc1 2.01%, CCC(OC(=O)c1nsc(Cl)c1Cl)C(=O)NCCOC (stereo unspecified) -0.07%, Cc1cc(C)n(CC(=O)NCc2ccccc2)c(=O)c1C#N 0.26%, COc1ccc(C[C@@H]2CN3C(=NC[C@@H]3Cc3ccc(O)cc3)N2C[C@H](C)NC(=O)CCC2CCCCC2)cc1 0.18%, Cc1cc(C)c2c3c(oc2n1)C(=O)N(c1cccc(Cl)c1)CC(=O)N3 0.63%, Cc1nn(CC(=O)Nc2ccc(N3CCOCC3)cc2)c(C)c1Br -0.525% [at 50 µM, hits give high values], CCOC(=O)c1c(C)n(C)c2cc(-c3ccc(F)cc3)c(O)cc12 7.65%, CSc1nnc(-c2cccn(Cc3cccc(Cl)c3)c2=O)o1 0.19%, COc1ccc(C(=O)OCC(=O)NC(C)CCc2ccccc2)cc1OC (stereo unspecified) -0.14%, Cc1c(N(C(=O)Nc2ccccc2)C2=NCC(C)S2)c(=O)n(-c2ccccc2)n1C (stereo unspecified) 0.11%, O=C1CCc2cc(NS(=O)(=O)c3ccc(Cl)cc3)cc3c2N1CC3 -0.37% [at 50 µM, hits give high values], COc1ccc(C(=O)N2CCN(C)C(C)C2)cc1OC1CCN(C(C)=O)CC1 (stereo unspecified) -0.02%, Cc1ccn2cc(-c3cccc(S(=O)(=O)N4CCCCC4)c3)nc2c1 -0.04%, CCOc1ccc(C(=O)C(CCC(CN(C)C)C(=O)c2ccc(OCC)cc2)CN(C)C)cc1 (stereo unspecified) 0.87%, Cc1cccc(NC(=O)/C(C#N)=C/c2ccc(Cl)cc2)n1 0%, COc1ccc(NS(=O)(=O)c2cccc(C(=O)NCCCN3CCOCC3)c2)cc1 1% [at 50 µM, hits give high values], Cc1ccc(CC(NC(=O)c2ccccc2)C(=O)NC(CC(C)C)C(=O)O)cc1 (stereo unspecified) 0.84%, CCOc1ccc(S(=O)(=O)NCc2cccnc2)cc1C 0.14%, CCOc1ccc(NC(=S)N2CCCC2)cc1 0.16%, COc1ccccc1NC(=O)CN1C(=O)C(C)Oc2ccccc21 (stereo unspecified) -1.62%, COc1ccc(C(C)(C)C)cc1S(=O)(=O)N1CCN(C)CC1 0.43%, COc1ccccc1OCC(=O)NNC(=O)c1cccs1 5.22%, CCCNC(=O)C(=O)Nc1ccc2c(c1)N(S(=O)(=O)c1cccs1)CCC2 1.18% [at 50 µM, hits give high values], COC(=O)c1sccc1NC(=O)Nc1cccc(Cl)c1Cl 0.2%, COc1ccc2c(c1)C1=C(CC2)C(c2ccc(C)cc2)NC(=S)N1 (stereo unspecified) -0.41%, CCOc1cc(C2NC(=O)c3ccccc3O2)ccc1OC(C)C (stereo unspecified) 2.06%, Cc1nc(N2CCN(C(=O)c3ccco3)CC2)c2oc3ccccc3c2n1 1.22%, O=C(NCc1ccccc1Cl)c1cc([N+](=O)[O-])ccc1Cl 0.11%, Cc1cccc2c1nc(-c1ccccc1)n1nnnc21 -2.7%, Cc1ccc(N2C(=O)C3C4CCC(O4)C3C2=O)c(OC(F)F)c1 (stereo unspecified) 2% [at 50 µM, hits give high values], Cc1cc(OC(=O)c2cccs2)ccc1C(C)C -0.04%, CCN(CC)c1ccc(C(=O)Nc2cccc(F)c2)cc1 2.12%, O=C(O)CCC(=NNC(=O)c1cccc(S(=O)(=O)N2CCCCC2)c1)c1ccccc1 0.71% [at 50 µM, hits give high values], O=C(Nc1ccncc1)Nc1cccc(F)c1 0.13%, COc1ccccc1C(=O)NCCC(=O)NC1CCCCCC1 0.81% [at 50 µM, hits give high values], O=C(NN=Cc1ccccc1O)C(O)(c1ccccc1)c1ccccc1 -1.49%, Cc1ccc(NC(=O)N/C=C/c2ccco2)cc1 -0.09%, CCN1C(=O)N[C@@H](c2cccc(C(F)(F)F)c2)[C@@H](C(=O)OC)[C@H]1C 0.13%, O=C(Nc1ccc(Cl)c(S(=O)(=O)N2CCOCC2)c1)[C@@H]1CCCN1C(=O)c1cccs1 0.43% [at 50 µM, hits give high values], Cc1ccc(NC(=O)CN(C)C(=O)COc2ncnc3ccc(Br)cc23)cc1 0.5% [at 50 µM, hits give high values], COc1cc(C2C(C#N)=C(N)Oc3n[nH]c(-c4ccncc4)c32)cc(OC)c1OC (stereo unspecified) 1.19%, CC(=O)Nc1ccc(Nc2ccc(S(=O)(=O)C(F)(F)F)cc2[N+](=O)[O-])cc1 -2.27%, CCc1cc2cc(C)cc(C)c2nc1SCC(=O)Nc1cc(C)on1 0.23%, CCOC(=O)C1CCN(C(=O)CN(c2ccc3c(c2)OCO3)S(C)(=O)=O)CC1 0.52%, C[C@H](NC(=O)c1nc[nH]c1C(=O)N[C@@H](CCCCNC(=O)OC(C)(C)C)C(=O)OC(C)(C)C)c1ccccc1 2.05%

Inhibition of phage lysis, inactive:
COc1ccc(NC(=O)C2CCC(C)(C(=O)O)C2(C)C)cc1 (stereo unspecified) 15.6%, O=C(Nc1ccc(Br)cc1)c1ccc2ncsc2c1 8.42%, O=C1c2cccc(NCCCNCCO)c2C(=O)c2cccc(NCCCNCCO)c21 13.4%
